Measurements as given in PubChem BioAssay (NCI).
Compounds without any hit were thinned out: in the full panel of roughly 83,000, 20% have a hit.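 Method: cells in 96-well plates; compound added at one concentration; 48 h incubation; percent growth measured; values under 10 scored active.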 Unmarked numbers belong to inactive results. Activity calls are given as the source filed them.

tested on: SF-539 CNS; assay: NCI-60 one-dose screen, 48 h (100 = growth as untreated, 0 = no growth, -100 = all killed); conditions: 10 µM unless noted

Row | Compound | growth [%]
1 | COc1cc(/C=C/C(=O)c2ccc(NC(=O)CSc3nnc(-c4cc(OC)c(OC)c(OC)c4)n3-c3ccccc3)cc2)cc(OC)c1OC | 18.6
2 | O=c1c2ccccc2n(CC(O)CN2CCCC2)c2c(Br)cccc12 (stereo not given) | 94.9
3 | COc1cc(-c2cn(-c3ccc(Cl)c(Cl)c3)c(=O)[nH]2)cc(OC)c1OC | 91.3
4 | COC(=O)c1ccc2c(c1)n(Cc1ccc3ccccc3c1)c[n+]2Cc1ccc2ccccc2c1 | 65.7
5 | O=C1NN(c2ccccc2)C(c2ccc(Cl)cc2)N2CCC[C@H]12 (stereo not given in full) | 111
6 | Nc1ccccc1NS(=O)(=O)c1ccc(Cl)cc1 | 95.6
7 | CCCCCCN1C(=O)CN=C1Nc1ccc2cc3ccc(NC4=NCC(=O)N4CCCCCC)cc3nc2c1 | 76.6
8 | Nc1n[nH]c2cccc(C#Cc3cccc(NC(=O)c4cc(N5CCOCC5)cc(C(F)(F)F)c4)c3)c12 | 24.6
9 | Cc1cnc(SCc2ccc(Cl)cc2Cl)nc1Nc1ccc(Cl)c(Cl)c1 | 105

tested on: UACC-257 melanoma; assay: as above; conditions: 10 µM unless noted

Row | Compound | growth
10 | COc1ccc(/C=C/C(=O)/C=C(/C=C/c2ccc(OC)c(OC)c2)OB(F)F)cc1OC | 59.1%
11 | COc1cc(/C=C/C(=O)/C=C/c2cc3ccc(Cl)cc3[nH]c2=O)ccc1O | 90.8%
12 | CCCCn1c(=O)c(/C=C/C(=O)/C=C/c2cc3ccccc3n(CCCC)c2=O)cc2ccccc21 | -24% (active)
13 | COc1ccc(-c2nc(C#N)c(NCC(c3ccco3)N3CCCC3)o2)cc1 (stereo not given) | 55.2%
14 | N#C/C(=C/c1ccc(O)c([N+](=O)[O-])c1)c1nc(-c2ccc([N+](=O)[O-])cc2)cs1 | 20.2%
15 | C=C1C(=O)O[C@H]2[C@H]1CC/C(COC(=O)CCCCC(=O)OC/C1=C/CC[C@@]3(C)O[C@H]3[C@H]3OC(=O)C(=C)[C@@H]3CC1)=C\CC[C@@]1(C)O[C@@H]21 | 81.9%
16 | CCOC(=O)c1c(C(F)(F)F)n([O-])c2ccc(Cl)cc2[n+]1=O | -70.6% (active)
17 | COc1ccc(-c2nc(C#N)c(NCC(c3ccc(Cl)cc3)N3CCCCC3)o2)cc1 (stereo not given) | 109%
18 | O=CN1N=C(c2ccc(Cl)cc2)CC1c1cccc(Nc2ccnc3cc(C(F)(F)F)ccc23)c1 (stereo not given) | 52.1%
19 | O=C(CCCCCCCCC(=O)Nc1cccc(C2=NCCN2)c1)Nc1cccc(C2=NCCN2)c1 | 95.6%
20 | CCOC(=O)C1CCN(S(=O)(=O)/N=C2/NC(=O)NC2=C(Cl)Cl)CC1 | 19.9%
21 | S=c1ssnc1-c1cc2ccccc2o1 | 94.5%
22 | NS(=O)(=O)c1ccc(C2C3=C(CCCC3=O)OC3=C2C(=O)c2ccccc2C3=O)cc1 (stereo not given) | -90.3% (active)
23 | C=C1C(=O)O[C@H]2[C@H]1CCC(/C=N/c1ncc(Br)cc1N)=C\CC[C@@]1(C)O[C@@H]21 | 22%
24 | C#Cc1ccccc1NC(=O)c1sc2nc3c(cc2c1N)CCCCC3 | 110%
25 | NS(=O)(=O)c1ccc(-n2nc(-c3ccccc3)ccc2=O)cc1 | 111%
26 | COc1ccc(-c2nnc(N3CCN(C(=O)CN4CCN(c5ccc(OC)cc5)CC4)CC3)nc2-c2ccc(OC)cc2)cc1 | -8.52% (active)
27 | N#Cc1ccc(Oc2ccc3ccc(=O)oc3c2)cc1 | 114%
28 | CC1CCCN(CCCCCOc2ccc3oc4ccccc4c(=O)c3c2)C1 (stereo not given) | -18.8% (active)
29 | CS(=O)(=O)O[C@@H]1C(=O)N(c2cc3c4ccccc4ccc3c3ccccc23)[C@H]1c1ccc(F)cn1 | 41.7%
30 | C=C1C(=O)O[C@H]2[C@H]1CC/C(C=Nc1c(N)cc(F)cc1Br)=C\CC[C@@]1(C)O[C@@H]21 | 81.9%
31 | Cc1ccc(SC2c3ccc(C)cc3Oc3nc(N)c(C#N)c(N)c32)cc1 (stereo not given) | 94.6%
32 | O=C(Nc1nccs1)c1noc2ccccc12 | 90.6%
33 | C=C(C)[C@@H]1CC[C@]2(C(=O)OCCCC[P+](c3ccccc3)(c3ccccc3)c3ccccc3)CC[C@]3(C)[C@H](CC[C@@H]4[C@@]5(C)CC[C@H](OC(=O)C(Cl)Cl)C(C)(C)[C@@H]5CC[C@]43C)[C@@H]12 | -61% (active)
34 | Cc1cc2ccccc2c[n+]1CC(=O)c1ccc(-c2ccccc2)cc1 | 50.3%
35 | O=C1Nc2ccc(Cl)cc2/C1=N/c1nc(-c2ccc(F)cc2)cs1 | 36.5%
